# Laboratory results from ChEMBL document CHEMBL3988442, “University of Dundee, Small-Polar-MMV Screening Library” (2021).
# Screen size: about 48,000 compounds; about 13,000 (27%) showed an effect of 50% or more. The list shows a part of the results.
# System: Wolbachia pipientis
# Experiment: Anti-Wolbachia Cell-Based Screen
# Type: functional
# Design: scale not given: in the data most compounds retested in dose-response had high values
# Details: 5 µM
row,Compound,Percent Effect [%]
1,Cn1c2c(c(=O)n1C)CN(C(=O)c1ccncc1F)CCC2,104.3
2,Cc1noc(C(C)N2CCN(CC(=O)N3CCCC3)CC2)n1 (configuration not stated),104.8
3,Cc1ccc(CN(CC(=O)N2CCOC(C)C2)C2CC2)cc1 (configuration not stated),133.3
4,O=C(NCCCN1CCOCC1)c1cc(-c2ccco2)[nH]n1,0.6677
5,Cc1cn(-c2ccccc2)nc1NS(=O)(=O)c1cc(C(=O)O)cs1,3.492
6,CCn1ncc2c1C(COCC1CC1)CN(S(=O)(=O)N(C)C)C2.O=C(O)C(F)(F)F (configuration not stated),4.655
7,CC(C)Sc1ncccc1C(=O)NCc1ccoc1,124.5
8,O=C(NCc1nnc2n1CCCC2)N(Cc1ccccc1F)C1CC1,-10.57
9,O=C(O)C(F)(F)F.O=C(O)C(F)(F)F.c1ccc(OC2COC3(CCN(CC4CC4)CC3)C2)nc1 (configuration not stated),-30.37
10,O=C(C1CCCC1)N1CCOc2cccc(F)c21,1.761
11,Cc1ccc(CN(C)C(=O)NCC(=O)NC(C)(C)C)s1,-5.904
12,CCCc1n[nH]c(=O)n1[C@@H](CC)c1ccccc1,92.4
13,O=C(Nc1nc2c(s1)CN(S(=O)(=O)C1CC1)CC2)c1c(F)cccc1F,-9.469
14,Cn1nnc2c1C(COCC1CC1)CN(C(=O)Cc1ccsc1)C2 (configuration not stated),2.514
15,CCOc1ccc(Cl)cc1C(C(=O)O)N1CCCC1 (configuration not stated),-26.77
16,O=S1(=O)CCC(N(Cc2nc3ccccc3o2)Cc2cccs2)C1 (configuration not stated),98.01
17,CCOc1ccc(CNCc2ccc(C(=O)NC)cc2)cc1OCC,-3.882
18,COCCN(Cc1ccco1)Cc1nc(-c2ccc(C)c(F)c2)no1,-0.2442
19,O=C(CCN1CCCC1)N1CC[C@@H](c2ccc3ccccc3c2)[C@H](O)C1,-4.226
20,Fc1cccc2ncnc(NCCCc3ccncc3)c12,-47.88
21,OC1(CN2CCCCC2)CCN(c2cccc(C(F)(F)F)n2)C1 (configuration not stated),110.2
22,CN(C)C(=O)CN1C(=O)CO[C@@H]2CN(c3ccccn3)C[C@H]21.O=C(O)C(F)(F)F,-2.034

row,Compound,Percent Effect [%]
1,CCN(C(=O)NCCc1ccccc1Cl)C(C)CS(C)(=O)=O (configuration not stated),-2.563
2,Cc1cnc(N2C[C@@H]3[C@@H](C2)OCC(=O)N3CC2CC2)nc1,5.534
3,Cn1nc(Cn2ccnc2)c2c1CN(C(=O)c1ccc[nH]1)C2,-17.57
4,Cc1cc(N2CCCCC2Cn2nc(C)cc2C)n2ncnc2n1 (configuration not stated),-7.962
5,Cn1nccc1CNC(=O)CCn1nc(C(F)(F)F)c(Cl)c1C1CC1,93.44
6,O=C(CCc1ccccc1)N1CCC(c2n[nH]c(C3CC3)n2)CC1,-4.114
7,Cn1ccc(C(=O)NCc2ccc(CN3CCCCC3)cc2)cc1=O,90.87
8,CC(C)N1CCc2ncn(C)c2C1C(=O)NCCN1CCCC1 (configuration not stated),-5.495
9,O=S(=O)(CCNCc1ccc2c(c1)CCO2)N1CCOCC1,0.3646
10,O=C(O)C(F)(F)F.O=C(O)C(F)(F)F.c1cc(CN2CC[C@H]3CO[C@H](CN4CCOCC4)[C@H]3C2)cs1,117.2
11,COc1ncc(CN(CCN(C)C)Cc2ccc(C)s2)cn1,7.179
12,CC(C)CCc1nc(CNCC2CN(C)CCO2)cs1 (configuration not stated),94.45
13,CC(=O)N1CCCC1c1nc(C)cc(-c2ccc(F)cc2)n1 (configuration not stated),79.53
14,C=C(C)COc1cccc(CN(C)C(C)c2nccs2)c1 (configuration not stated),12.61
15,CN(C)C(=O)c1n[nH]c2c1CCN(Cc1nccs1)C2,9.734
16,CC(C)(C)c1coc([C@@H]2COCCN2Cc2ccccn2)n1,-4.744
17,Cc1cc(N2CCCC(O)CC2)n2nc(C)c(C)c2n1 (configuration not stated),-2.095
18,c1ccc(-c2nnc3n2CCN(c2nc(C4CC4)ns2)C3)cc1,-0.2636
19,CCN(Cc1ccc(C#N)cc1F)C(=O)CN(C)CC(N)=O,-8.702
20,CCCc1n[nH]c(C2CN(CCc3cccs3)CCO2)n1 (configuration not stated),119.2
21,O=C1NCCCC12CCN(c1nc3c(c(C(F)(F)F)n1)CCCC3)C2 (configuration not stated),-1.844
22,O=C([C@@H]1CCCO1)N1CCn2c(Cn3cccn3)cnc2C1,2.282

row,Compound,Percent Effect [%]
1,F[C@@H]1CN(CC2CC2)C[C@@H]1OCc1nc2cnccc2[nH]1,0.2441
2,CC(O)CC(C)(C)CNS(=O)(=O)c1cccc(Cl)c1C#N (configuration not stated),-3.91
3,COC(=O)c1ccc(CNC(=O)Nc2ccc(=O)n(C)c2)cc1,12.29
4,COc1cc(C(=O)NCc2ccc3c(c2)CCCN3C)cc(OC)c1Br,103.6
5,CCOC(=O)c1ccc(CNC(=O)c2ccc(C)nc2)o1,18.5
6,O=C(NCc1ccco1)[C@@]12CCO[C@@H]1CCN(Cc1nccs1)C2,-2.827
7,Cc1cccc(CC(=O)N2CCCC(c3n[nH]c4nccnc34)C2)c1 (configuration not stated),102.4
8,CCc1nccn1CCC(=O)N1CC[C@@H](c2sccc2C)[C@H](O)C1,-1.934
9,CC(=O)N1CCc2cc(C(=O)O)c(-c3ccsc3)nc2CC1.O=C(O)C(F)(F)F,-2.009
10,CN(CC(=O)N(C)C)Cc1ccc(C#N)cc1F,-6.679
11,COc1ccccc1C(=O)Nc1cc(CC(C)C)nn1C,100.2
12,CS(=O)(=O)N1CCC2(CC1)CC(Oc1ccccn1)CO2.O=C(O)C(F)(F)F (configuration not stated),10.24
13,CN1[C@H](CO)C[C@H](CNCc2ccc(CO)o2)[C@@H]1c1ccccc1F,-6.438
14,OC1(CN2CCOC(Cn3cccn3)C2)CCCCC1 (configuration not stated),99.61
15,Cn1cc(Cl)cc1C(=O)N1CCC2(CCCN(CC3CC3)C2=O)C1 (configuration not stated),-20.81
16,Cc1nc(CN(C)C2CCN(Cc3ccc(C(N)=O)cc3)C2)no1 (configuration not stated),137.1
17,CCN(C)S(=O)(=O)N[C@H]1CN(c2ccc(F)cn2)C[C@@H]1C(C)C,1.28
18,Cc1nn(C)c(Cl)c1C1CCCN1Cc1cn2ccsc2n1 (configuration not stated),41.71
19,O=C1CCCN1CCc1noc(-c2ccc(Cl)cc2)n1,5.135
20,CCCN(Cc1ccc(OC)nc1)Cc1ccccc1OC,7.541
21,CCc1c(C(=O)N2CCN(CC(N)=O)CC2)cnn1C(C)(C)C,15.08
22,COCc1nc(N(C)C/C=C/c2ccccc2)c2cnn(C)c2n1,-13.22

row,Compound,Percent Effect [%]
1,c1cnc(OCc2nnc3n2CCN(Cc2ccco2)C3)nc1,-5.792
2,CCOc1cc(/C=C/c2ncc(C(=O)O)s2)cc(Br)c1OC,120.5
3,CCc1nc(C)c(CN2CCN(c3ncnc4scc(C)c34)CC2)[nH]1,-4.164
4,c1cc(CCn2ccc(NC3CCSCC3)n2)ccn1,6.041
5,CNC(=O)NC(=O)CNC(CC(F)(F)F)c1ccc(F)cc1 (configuration not stated),13.05
6,CCn1nnc2c1C(COCCN(C)C)CN(Cc1ccc(C)s1)C2.O=C(O)C(F)(F)F.O=C(O)C(F)(F)F (configuration not stated),104.1
7,N#Cc1ccc(CN2C[C@@H](F)[C@@H](OCc3nc4cnccc4[nH]3)C2)cc1,-2.578
8,CNS(=O)(=O)CCCNC(C)(C)c1nc(C)cs1,1.727
9,c1ccc(N2CCC(c3ccncc3)CC2)cc1,167
10,CCNC(=O)c1ccnc(NCC2COc3cc(OC)ccc3C2)c1 (configuration not stated),-7.933
11,O=S(=O)(C1CC1)N1CCO[C@@H]2CN(Cc3ccco3)C[C@@H]2C1,3.474
12,CC(C)c1nnc2n1CCN(C(=O)c1ccc3c(c1)NC(=O)CO3)C2,2.374
13,CC(c1cccc(-c2cn(Cc3ccoc3)nn2)c1)N(C)C (configuration not stated),-9.392
14,Cc1ccc2nc(CSCC(=O)Nc3nnc(C(C)C)s3)cc(=O)n2c1,91.49
15,O=C(c1cc2cccc(F)c2[nH]1)N1C[C@@H](O)[C@H](N2CCCC2)C1,132.3
16,CCCn1cc(-c2ccnc(NC3CCCc4ccccc43)n2)c(C)n1 (configuration not stated),2.739
17,CN(Cc1ccncc1)CC(c1cccs1)N1CCOCC1 (configuration not stated),-0.8027
18,CC(C)Oc1ncccc1CNC(=O)C1CCCN(C(=O)C2CC2)C1 (configuration not stated),-12.74
19,Cc1cc(C)nc(NC2CC(=O)N(C)C2)n1 (configuration not stated),-15.96
20,CCCOC1CCCN(C(=O)c2ccc(S(N)(=O)=O)cc2)C1 (configuration not stated),2.275
21,Clc1cc(Cl)cc(OCCN2CCC(n3cncn3)CC2)c1,103.8
22,CC(C)c1n[nH]c(C(=O)Nc2ccnn2C(C)C)c1Br,-14.02

row,Compound,Percent Effect [%]
1,CC(C)Cc1ncc2c(n1)CN(c1cc(NC3CC3)nc(N)n1)C2,10.04
2,COc1ccc(Nc2ccc(C#N)cn2)cc1N1CCCC1=O,-10.87
3,COc1ncc(Cl)c(NCc2ccc([S+](C)[O-])cc2)n1 (configuration not stated),-2.144
4,O=C(NCCCn1ccnc1)c1csc2c1CCCC2,4.867
5,Cc1csc(C2(NCc3nc(-c4ccco4)oc3C)CCCC2)n1,21.68
6,CC(C)CC(NC(=O)c1cccc(F)c1F)C(=O)Nc1cc[nH]n1 (configuration not stated),-2.094
7,Cc1nc(C2CCCN2Cc2nc(C)c(C)o2)no1 (configuration not stated),-0.5484
8,CC(C)c1nc2c(n1C)CCN(CC(=O)Nc1ccnn1C(C)C)C2,120.4
9,CN1CC(=O)N(c2cccc(F)c2)CC12CCN(S(=O)(=O)C1CC1)C2.O=C(O)C(F)(F)F (configuration not stated),-1.497
10,CC(CS(C)(=O)=O)N(C(=O)c1ccc(Cl)s1)C1CC1 (configuration not stated),-8.906
11,NC(=O)NCCC(=O)N1CCC(c2cc(Cc3ccccc3)n[nH]2)CC1,-24.35
12,CCOC1CCN(C(=O)NCc2ccc(C(=O)N(C)C(C)C)cc2)CC1,-14.18
13,CCN1C(=O)CCC12CCCN(Cc1nccs1)C2.O=C(O)C(F)(F)F (configuration not stated),30.34
14,CN(Cc1ccco1)C(=O)C1CSCN1C(=O)c1cccs1 (configuration not stated),104.7
15,CC(=O)CSc1nc2c(cnn2CCO)c(=O)[nH]1,136.9
16,CCNC(=O)CN1CCN(c2ccnc3c(F)ccc(F)c23)CC1,11.86
17,CN1CCCCC1CCC(=O)NCCSc1cnn[nH]1 (configuration not stated),-30.14
18,COCC(=O)NS(=O)(=O)c1ccc(F)c(F)c1,-13.69
19,Cc1noc([C@@]23CCO[C@@H]2CCN(S(=O)(=O)c2cccnc2)C3)n1,103
